# Screening data from PubChem BioAssay.
# CHO-K1 Ca PAM: counter-screen for M1 PAMs: effect in parental CHO-K1 cells; ATP EC20, Fluo-8 calcium fluorescence; 0% at ATP EC20, 100% at ATP max; activation, % at 3 µM; 360,000 tested, 0.02% active;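 active means activation above the run cutoff, the mean activation of all test compounds plus 3 SD, cut at about 40% in these data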;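 further: peak over basal fluorescence ratio in a 140 s read after ATP addition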
# CHO-K1 Ca ag: M1 agonist counterscreen hit in parental CHO-K1 cells; Fluo-8 calcium fluorescence; scaled to maximal ATP response, vehicle zero; activation, % at 3 µM; 360,000 tested, 0.48% active; AID 602248; in the data active means activation above about 15%;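 further: untransfected CHO-K1 host cells lacking M1 receptor as counterscreen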
# CHO-K1 Ca antag: nonselective inhibitor or artifact in parental CHO-K1 cells; ATP-induced calcium, Fluo-8 fluorescence; inhibition, % at 3 µM; 360,000 tested, 0.6% active;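 active means inhibition above a per-plate cutoff, the plate's mean sample inhibition plus 3 SD, cut at about 24% in these data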
# CHRM1 agonist: agonists of human M1 muscarinic receptor; P11229; CHO-K1 hM1, Fluo-8 calcium fluorescence, agonist mode; 0% DMSO, 100% acetylcholine EC100; activation, % at 3 µM; 360,000 tested, 0.33% active; AID 588814;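 active means activation above the run's mean compound activation plus 3 SD, cut at about 16% in these data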;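 further: peak over basal fluorescence ratio within a 140 s kinetic read after compound addition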
# Target sequence (P11229 whole entry, looked up): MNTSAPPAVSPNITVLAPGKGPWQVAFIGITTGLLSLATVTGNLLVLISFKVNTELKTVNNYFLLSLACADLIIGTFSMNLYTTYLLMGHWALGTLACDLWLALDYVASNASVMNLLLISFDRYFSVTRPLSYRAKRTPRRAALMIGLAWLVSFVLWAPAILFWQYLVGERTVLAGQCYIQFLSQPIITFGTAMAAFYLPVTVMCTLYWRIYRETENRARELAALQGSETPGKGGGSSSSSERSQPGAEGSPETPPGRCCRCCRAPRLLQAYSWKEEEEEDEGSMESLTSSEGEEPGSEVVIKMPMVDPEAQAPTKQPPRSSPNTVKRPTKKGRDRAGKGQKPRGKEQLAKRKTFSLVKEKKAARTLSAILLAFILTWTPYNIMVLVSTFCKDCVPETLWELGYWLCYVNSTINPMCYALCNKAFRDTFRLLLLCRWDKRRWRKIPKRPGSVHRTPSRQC
# CHRM1 antagonist: human CHRM1 antagonism; AID 588852; inhibition, % at 3 µM; 360,000 tested, 1.3% active; CHO-K1 hM1, Fluo-8 calcium fluorescence, ACh EC80 antagonist; P11229;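 active means percent inhibition above its own plate's cutoff, namely the mean of that plate's compound wells plus 3 SD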;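 further: peak over basal fluorescence ratio during 140 s after agonist addition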
# CHRM1 PAM: positive allosteric modulators of human M1 muscarinic receptor; activation, % at 3 µM; 360,000 tested, 0.088% active; CHO-K1 hM1, Fluo-8 calcium fluorescence, ACh EC20; 0% = ACh EC20, 100% = maximal ACh; AID 588819; in the data active means activation above about 19%, passing the limit was not always enough
# A number is an active result; - = inactive; . = not tested or not shown. Rows were chosen to be rich in hits. Some 2.3% of all compounds tested hit in one or more screens of this group.
SMILES,CHO-K1 Ca PAM,CHO-K1 Ca ag,CHO-K1 Ca antag,CHRM1 agonist,CHRM1 antagonist,CHRM1 PAM
COc1ccc(CNC(=O)C2CCCN(S(=O)(=O)c3c(C)noc3/C=C/N(C)C)C2)cc1 (stereo not drawn),-,-,-,-,-,-
CCOc1ccccc1N1CCN(C(=S)NCc2ccc(Cl)cc2)CC1,-,17.6,-,-,-,-
C[C@H]1CN([C@@H](C)CO)C(=O)CCCn2nncc2CO[C@@H]1CN(C)S(=O)(=O)c1ccc(-c2ccccc2)cc1,-,-,-,-,-,-
COc1ccc(C(=O)c2cn(-c3cccc(Br)c3)nc2C(C)=O)cc1,-,-,-,-,-,-
CCCCOC(=O)Nc1ccc(C(=O)OCCC)cc1,-,-,24,-,-,-
COc1ccc(-c2nnc(SCC(=O)NCC3CCCO3)o2)cc1 (stereo not drawn),-,-,-,-,-,-
CCn1c(C)c(C(C)=O)c(N2CCN(c3ccccn3)CC2)nc1=S,-,-,-,-,64,-
CCc1cc(=O)oc2cc(C)cc(OC(C)C(=O)NC3CCN(Cc4ccccc4)CC3)c12 (stereo not drawn),-,-,-,22.8,-,-
O=C(c1cccc2c1-c1ccccc1/C2=N/O)N1CCCCC1,-,-,24.9,-,-,-
COc1ccc(NC(=O)C2CCN(c3nc(-c4ccc(OC)cc4)no3)CC2)cc1,-,-,-,-,-,-
CC1=C(C(=O)N(C(C)C)C(C)C)CC(CC(=O)NCCN2CCOCC2)C(=O)N1CCCN1CCCC1=O (stereo not drawn),-,-,26.2,-,-,-
CC(=O)Nc1ccc(NC(=O)C2CCCN2S(=O)(=O)c2cccc3nsnc23)cc1 (stereo not drawn),-,18.8,-,-,-,-
CCOC(=O)C1CCCN(c2nc3c(C)cccn3c(=O)c2/C=C(\C#N)C(=O)NCc2ccco2)C1 (stereo not drawn),-,-,-,62.5,76.1,-
CC1CCN(c2ccc3nnc(CCC(=O)N4CCN(c5ccc(F)cc5)CC4)n3n2)CC1,-,-,-,-,-,-
COc1cccc2c1O/C(=N\O)C(C(=O)Nc1cccc(Br)c1)C2 (stereo not drawn),-,-,-,-,-,-
CC(=O)c1nn(-c2cccc(Br)c2)cc1C(=O)c1ccc2ccccc2c1,-,-,-,-,35,-
O=C(Nc1ccc(OC(=O)c2ccco2)cc1)c1ccco1,-,-,28.0,-,-,-
O=C(COC(=O)Cc1ccc(Cl)cc1Cl)Nc1ccccc1OC(F)F,-,-,-,-,-,-
CCN(CC(=O)Nc1c(F)cccc1F)C(=O)c1cc(-c2cccs2)nn1-c1ccccc1,-,-,-,-,36,-
Cc1cc(NC(=O)CS(=O)(=O)c2cn(Cc3cccc(Br)c3)c3ccccc23)no1,-,-,-,30,-,-
O=C(Nc1nc2ccccc2s1)C1CCN(S(=O)(=O)c2cc([N+](=O)[O-])ccc2Cl)CC1,-,-,40.3,-,53.3,-
CCn1c(Cc2ccccc2)n[nH]c1=S,-,-,-,-,-,-
CC(C)Oc1cccc(C(=O)NC(=S)Nc2ccc(N3CCN(C)CC3)cc2)c1,-,-,-,-,99,-
CCCCc1nc2cc(C(=O)NCc3nccn3CC)ccc2o1,-,-,-,-,87,-
Cn1c(-c2ccc3c(c2)OCO3)cnc1NCc1ccccc1,-,-,-,-,-,-
SMILES,CHO-K1 Ca PAM,CHO-K1 Ca ag,CHO-K1 Ca antag,CHRM1 agonist,CHRM1 antagonist,CHRM1 PAM
O=C(c1cccc2ccccc12)C1CCCN(C(=O)c2ccc(N3CCOCC3)cc2)C1 (stereo not drawn),-,-,-,-,-,-
Cc1cccc(C)c1-c1ccc(CN2C(CC(C)C)C(=O)N(Cc3cn(CCO)nn3)CCS2(=O)=O)cc1 (stereo not drawn),-,-,-,-,29,-
COc1ccc2c(c1OC)C(=O)N1c3ccccc3C(=O)N(c3ccccc3)C21 (stereo not drawn),-,-,-,-,32,-
CC(=O)Oc1ccccc1/C=C/c1ccc2ccccc2[n+]1C,-,-,-,-,54.1,-
O=C(CCN1C(=O)c2ccccc2C1=O)Nn1cnnc1,-,-,-,-,-,-
Cc1ccc(NC(=O)CSCC(=O)NNC(=O)c2ccoc2C)cc1,-,-,-,-,-,-
COCCN1C[C@@H](CO)O[C@@H](n2cnc3c(N(C)C)ncnc32)C1,-,-,-,-,-,-
Cn1cc(Cc2ccc(C(=O)N3CCN(Cc4ccccc4)CC3)cn2)c2ccccc21,-,-,-,-,-,-
Cc1cc(Cl)ccc1OCC(O)CNCCc1ccc(S(N)(=O)=O)cc1 (stereo not drawn),-,-,-,-,43.1,-
COc1ccc(-n2c(=O)c3ccccc3n(Cc3cccc(C)c3)c2=O)cc1OC,-,-,-,-,-,-
C=CCn1c(C(O)c2ccccc2)nc2ccccc21 (stereo not drawn),-,-,-,-,-,-
O=Nc1c(O)n(Cc2ccccc2)c2ccccc12,-,-,-,16.2,-,-
CCOC(=O)C1CCCN(Cc2nc(C3CC3)no2)C1 (stereo not drawn),-,-,-,-,-,-
O=C(COc1ccc2oc(-c3ccco3)cc(=O)c2c1)N1CCCCC1,-,-,-,-,-,-
C=CCNC(=O)CN1C(=O)CSc2ccc(S(=O)(=O)N3CCOCC3)cc21,-,-,-,-,-,-
Cc1nc2ccccn2c1C(=O)N=Nc1c(O)[nH]c2ccccc12,-,-,-,-,-,-
Cc1cccc(C)c1-n1nnnc1C(c1cc2ccccc2o1)N1CCN(C/C=C/c2ccccc2)CC1 (stereo not drawn),-,-,-,-,56,-
Cc1c(CCOC(=O)C2C3CC4CC(C3)CC2C4)sc[n+]1CC(=O)c1ccc(Br)cc1 (stereo not drawn),-,-,-,-,39,-
CN(C(=O)c1ccc(NC(=O)Cc2ccc(NC(=O)C3CCCN(C(=O)C4CC4)C3)cc2)cc1)C1CC1 (stereo not drawn),-,-,-,-,-,-
N#Cc1ccccc1S(=O)(=O)N1CCN(C(=O)CN(Cc2ccco2)Cc2cccs2)CC1,-,-,-,-,-,-
CN1CCN(C(=O)c2ccccc2N(Cc2ccccc2)S(=O)(=O)c2ccccc2)CC1,-,-,-,28,-,-
C=CCN(c1ccccc1OC)S(=O)(=O)c1cccc(C(=O)NCC(c2ccc(OC)cc2)N2CCCC2)c1 (stereo not drawn),-,-,-,-,34.2,-
NC(CCc1ccccc1)c1csc(NC(=O)NCC2CCCCC2)n1 (stereo not drawn),-,-,-,-,-,-
CC(C)CC(=O)Nc1ccc(C(=O)COC(=O)C2CCC2)cc1,-,-,-,-,-,-
COCCn1c2nc(=O)n(-c3ccccc3)c(=O)c-2nc2ccccc21,-,73,-,56,-,-
CC(C)(CO)NCc1cc(Br)ccc1OCc1ccccc1,-,-,-,-,-,-
Cc1ccc(Cl)cc1NC(C#N)c1ccccc1 (stereo not drawn),-,-,-,-,-,-
